Source: PubChem (National Center for Advancing Translational Sciences (NCATS))
Rows were chosen to be rich in hits. Some 19% of all compounds tested hit in one or more screens of this group.
KB-V1 MDR tox = kills drug-selected multidrug resistant KB-V1 cells; AID 1347076; Potency, µM (doses to about 46.1 µM), hits mostly cytotoxic; 400,000 compounds, 3.4% hits; KB-V1 MDR cells viability, CellTiter-Glo, 72 h; note: nearly all actives have a fitted effect of over 60% in size
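Luminescent ATP read-out (CellTiter-Glo, 10 min) measures survival of drug-selected KB-V1 MDR cells after 72 h, 37 degrees C compound exposure. Medium: phenol-red-free DMEM, 10% FBS. Values from fitted concentration-response curves.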
TDP1 cell noCPT = qHTS for Inhibitors of human tyrosyl-DNA phosphodiesterase 1 (TDP1): qHTS in cells in absence of CPT; DT40 Tdp1-/- hTDP1 cells, no CPT, ATP luminescence, 48 h; Potency, µM (titrated, usually from 46.2 µM), inactives show at the top dose activity change, negative = growth inhibition, actives largely listed as inhibitors; 420,000 compounds, 15% hits; note: nearly all actives have a fitted effect of over 55% in size
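Stably hTDP1-transfected Tdp1-null chicken DT40 cells were treated with library compounds minus camptothecin and grown for at least 48 hr at 37 °C, after which cellular ATP was quantified by luminescence.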
TDP1 cell CPT = growth inhibition of DT40 Tdp1-/-;hTDP1 cells with camptothecin (screen for TDP1 inhibitors); chicken DT40 Tdp1-/-;hTDP1 cells + 20 nM CPT, ATP luminescence, 48 h; Potency, µM (doses to about 46.2 µM), for inactives: at the highest dose activity change, negative = growth inhibition, actives largely listed as inhibitors; 420,000 compounds, 12% hits; AID 686979; note: nearly all actives have a fitted effect of over 55% in size
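Cell growth measured by CellTiter-Glo luminescence after a minimum 48 h, 37 C compound exposure with 20 nM CPT in Tdp1-knockout DT40 cells stably expressing hTDP1, seeded 400/well; qHTS titration format.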
KB-3-1 tox = KB-3-1 parental cell cytotoxicity; Potency, µM (titrated, usually from 46.1 µM), hits mostly cytotoxic; 400,000 compounds, 1.4% hits; KB-3-1 viability, CellTiter-Glo ATP luminescence, 72 h; AID 1347075; note: nearly all actives have a fitted effect of over 60% in size
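Luminescent ATP read-out (CellTiter-Glo) measures survival of drug-naive KB-3-1 cells after 72 h compound exposure at 37 °C. Titration series was screened from lowest to highest concentration, with DMSO vehicle plates as background controls.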
HT1080-NT tox = kills 2HG-producing HT-1080-NT fibrosarcoma cells | HT-1080-NT fibrosarcoma viability, CellTiter-Glo ATP luminescence, 48 h | Potency, µM (series often up to 46.1 µM), inactives show at the top dose activity, negative = less viability, actives largely listed as cytotoxic | 360,000 compounds, 1.6% hits;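 note: NT is the 2HG producing partner of a matched IDH1 knockdown line; 0% = DMSO-treated cells and -100% = media-only wells without cells; nearly all actives have a fitted effect of over 55% in size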
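Fibrosarcoma NT cells, 750 per well in 5% FBS RPMI, were exposed to compound for 48 hours. Viability: CellTiter-Glo luminescence.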
HT1080 IDH1KD tx = kills HT-1080 cells with IDH1 knockdown; HT-1080 IDH1 knockdown viability, ATP luminescence, 48 h; Potency, µM (highest dose often 46.1 µM), without a hit: at the top dose activity, negative = toxicity, usual class: cytotoxic; 360,000 compounds, 2% hits;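 note: 0% = DMSO wells and -100% = cell-free medium wells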
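After a 2 h attachment period, IDH1KD HT-1080 cells took pin-transferred compound for 48 h at 37 °C; ATP-based luminescence after 10 min room-temperature reagent incubation reported viability.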
* = called active by the depositor. Calls come from the whole dose curve; as a rule, active = well fitted curve in the direction sought with a large enough effect; inconclusive = small, poorly fitted or top-dose-only effect, or another doubt; inactive = no such curve, though single readings can be large; an effect the other way counts as inactive or inconclusive. Unless noted, % is set by controls: 0 for no effect and ±100 for the full control effect; potency is the fitted concentration of half-maximal effect.

For CC(=O)N(CCC1(C(C)C)CCOC(C)(C)C1)Cc1ccco1 (stereo not drawn) the results were KB-V1 MDR tox 12µM*, TDP1 cell noCPT -20%, TDP1 cell CPT inconclusive, KB-3-1 tox inactive, HT1080-NT tox -3% and HT1080 IDH1KD tx -2%.
Screening CCN(CC)C(=O)Nc1ccc(Br)cc1 returned KB-V1 MDR tox inactive, TDP1 cell noCPT -9%, TDP1 cell CPT 9%, KB-3-1 tox inactive, HT1080-NT tox 4% and HT1080 IDH1KD tx -2%.
COc1ccccc1N1CCN(C2CCCN(C(=O)CCN3CCCCO3)C2)CC1 (stereo not drawn) was read as KB-V1 MDR tox inactive, TDP1 cell noCPT 16%, TDP1 cell CPT 2%, KB-3-1 tox inactive, HT1080-NT tox 16% and HT1080 IDH1KD tx 13%.
`Cc1nnc(C)n1/N=C/c1cc2ccccc2nc1Cl` gave KB-V1 MDR tox inactive, TDP1 cell noCPT 2.9µM*, TDP1 cell CPT 2.6µM*, KB-3-1 tox inactive, HT1080-NT tox -11% and HT1080 IDH1KD tx -6%.
Screening Cc1noc(C)c1-c1cc(NC2CC2)ncn1 returned TDP1 cell noCPT 8.2µM* and TDP1 cell CPT 12µM*.
`CCOC(=O)[C@]12CCC=C1N(Cc1cccc3ccccc13)C(=O)[C@H](CC(=O)N1CCN(C(=O)c3ccco3)CC1)C2` gave KB-V1 MDR tox inactive, TDP1 cell noCPT inconclusive, TDP1 cell CPT 18µM*, KB-3-1 tox inconclusive, HT1080-NT tox -19% and HT1080 IDH1KD tx -13%.
CC(=O)Nc1ccc(-c2csc(NC(=O)C3CCN(S(=O)(=O)c4cccs4)CC3)n2)cc1 was read as KB-V1 MDR tox inactive, TDP1 cell noCPT 8.2µM*, TDP1 cell CPT 16µM*, KB-3-1 tox inactive, HT1080-NT tox -8% and HT1080 IDH1KD tx inconclusive.
Screening Cc1ccc(C(=O)NNC(=O)Cn2nnc3ccccc32)cc1 returned KB-V1 MDR tox inactive, TDP1 cell noCPT 9%, TDP1 cell CPT 1%, KB-3-1 tox inactive, HT1080-NT tox -3% and HT1080 IDH1KD tx -9%.
For C[C@@H]1CN([C@H](C)CO)C(=O)CCCn2nncc2CO[C@H]1CN(C)Cc1cccc(C(F)(F)F)c1 the results were KB-V1 MDR tox inactive, TDP1 cell noCPT -1%, TDP1 cell CPT 21µM*, KB-3-1 tox inactive, HT1080-NT tox 0% and HT1080 IDH1KD tx -11%.
`O=C(COC(=O)c1ncc(Cl)c(Cl)c1Cl)Nc1cccnc1Cl` gave KB-V1 MDR tox inactive, TDP1 cell noCPT 7%, TDP1 cell CPT -12%, KB-3-1 tox inactive, HT1080-NT tox -6% and HT1080 IDH1KD tx -5%.
`COc1ccc(S(=O)(=O)CCC(=O)N2CCN(c3ccccc3F)CC2)cc1` gave KB-V1 MDR tox inactive, TDP1 cell noCPT inconclusive, TDP1 cell CPT -7%, KB-3-1 tox inactive, HT1080-NT tox 2% and HT1080 IDH1KD tx 0%.
`CCc1ccc(NC(=O)NCC2CCN(Cc3cccc(Cl)c3)CC2)cc1` gave KB-V1 MDR tox inactive, TDP1 cell noCPT 13µM*, TDP1 cell CPT inconclusive, KB-3-1 tox inconclusive, HT1080-NT tox inconclusive and HT1080 IDH1KD tx -7%.
`C=CCn1c2ccccc2c(=O)c2cc(C#Cc3cc(OC)cc(OC)c3)ccc21` gave KB-V1 MDR tox inactive, TDP1 cell noCPT inconclusive, TDP1 cell CPT 16µM*, KB-3-1 tox inactive, HT1080-NT tox 11% and HT1080 IDH1KD tx -2%.
`Clc1ccccc1COc1ccc(/C=N/n2cnnc2)cc1` gave KB-V1 MDR tox inconclusive, TDP1 cell noCPT inconclusive, TDP1 cell CPT inconclusive, KB-3-1 tox inactive, HT1080-NT tox 3% and HT1080 IDH1KD tx 2%.
Screening Cc1cccc(OCC(=O)Nc2ccc3c4c(cccc24)CC3)c1C returned KB-V1 MDR tox inactive, TDP1 cell noCPT 8.2µM*, TDP1 cell CPT 12µM*, KB-3-1 tox inactive, HT1080-NT tox 1% and HT1080 IDH1KD tx 4%.
Screening CCCCN(C)CCCNC(=O)C1CCC(CNS(=O)(=O)c2c(C)cc(C)cc2C)CC1 (stereo not drawn) returned KB-V1 MDR tox inactive, TDP1 cell noCPT inconclusive, TDP1 cell CPT inconclusive, KB-3-1 tox inactive, HT1080-NT tox -18% and HT1080 IDH1KD tx 6%.
Cc1[nH]c2ccccc2c1C1(O)C(=O)N(Cc2ccccc2)c2ccc(Cl)cc21 (stereo not drawn) was read as KB-V1 MDR tox inactive, TDP1 cell noCPT 5.2µM*, TDP1 cell CPT 6.5µM* and KB-3-1 tox inactive.
Screening Cc1cccnc1C(NC(=O)C1CCN(CCOc2ccc(F)cc2)CC1)c1ccc(F)cc1 (stereo not drawn) returned KB-V1 MDR tox inconclusive, TDP1 cell noCPT inconclusive, TDP1 cell CPT inconclusive, KB-3-1 tox inactive, HT1080-NT tox inconclusive and HT1080 IDH1KD tx inconclusive.
Screening O=C(Nc1ccc(Br)cn1)c1cccc2c1-c1ccccc1C2=O returned KB-V1 MDR tox inconclusive, TDP1 cell noCPT 3.3µM*, TDP1 cell CPT 4.1µM*, KB-3-1 tox inconclusive, HT1080-NT tox -4% and HT1080 IDH1KD tx -1%.
For Cc1ccc2nc(/C(C#N)=C/c3ccc(-c4ccc(F)cc4F)o3)[nH]c2c1 the results were KB-V1 MDR tox inactive, TDP1 cell noCPT 5.2µM*, TDP1 cell CPT 2.9µM* and KB-3-1 tox inactive.
`CC(C)c1ccc(NC(=O)CSc2n[nH]c(=O)n2C2CC2)cc1` gave KB-V1 MDR tox inactive, TDP1 cell noCPT 19%, TDP1 cell CPT -10%, KB-3-1 tox inactive, HT1080-NT tox -7% and HT1080 IDH1KD tx -16%.
Screening Cn1c2ccccc2n2c(=O)c(Cl)c(-c3ccccc3)c(C#N)c12 returned KB-V1 MDR tox inactive, TDP1 cell noCPT inconclusive, TDP1 cell CPT inconclusive, KB-3-1 tox inactive, HT1080-NT tox 1% and HT1080 IDH1KD tx -5%.
Cc1ccc(-n2[nH]c(C)c(C=Nc3ccc(S(=O)(=O)Nc4nc(C)cc(C)n4)cc3)c2=O)c(C)c1 was read as KB-V1 MDR tox inactive, TDP1 cell noCPT -9%, TDP1 cell CPT inconclusive, KB-3-1 tox inactive, HT1080-NT tox -5% and HT1080 IDH1KD tx -3%.
COc1cc(CCC(=O)OCC(=O)Nc2cccc(S(=O)(=O)N(C)C)c2)cc(OC)c1OC was read as KB-V1 MDR tox inactive, TDP1 cell noCPT 6%, TDP1 cell CPT -8%, KB-3-1 tox inactive, HT1080-NT tox -2% and HT1080 IDH1KD tx 1%.
For COc1ccc(-c2noc(CNC(=O)c3ccc4c(c3)OCO4)n2)cc1OC the results were KB-V1 MDR tox inactive, TDP1 cell noCPT -6%, TDP1 cell CPT -10%, KB-3-1 tox inactive, HT1080-NT tox 23% and HT1080 IDH1KD tx 10%.
O=C(c1ccccc1Sc1cccc2ccccc12)N1CCOCC1 was read as KB-V1 MDR tox inactive, TDP1 cell noCPT 21µM*, TDP1 cell CPT 13µM*, KB-3-1 tox inactive, HT1080-NT tox -12% and HT1080 IDH1KD tx -1%.
